# From PubChem BioAssay (NCATS)
# Records with an inconclusive call do not appear. Entries that show only a call come without a potency. Active and inactive are the calls of the source. Unless noted, the call rests on the fitted dose curve; in most records, active means well fitted curve in the direction sought with a large enough effect; inconclusive means small, poorly fitted or top-dose-only effect, or another doubt; inactive means no such curve, though single readings can be large; an effect the other way counts as inactive or inconclusive.
# Legend:
# [1] = Cytometric Cell-Based qHTS for Inhibitors of the mTORC1 Signaling Pathway in MEF (Tsc2-/-, p53-/-) Cells (AID 2660);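 further: percent of cells above a phospho-rpS6 to PI ratio cutoff in each well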
# In short: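 Tsc2-/-, p53-/- MEFs (empty vector) exposed to compound 24 h at 37 C, fixed, stained with Alexa-488 anti-phospho-rpS6 Ser235/236 and propidium iodide. Acumen laser scanning; phospho-S6/PI ratio thresholded against 7.5 nM rapamycin, reported as % positive cells.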
# [2] = High Content Imaging Cell-Based qHTS for Inhibitors of the mTORC1 Signaling Pathway in MEF (Tsc2-/-, p53-/-) Cells (AID 2666); details: at 38.3 µM (top of the series);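 further: percent of cells scored positive for phospho-rpS6 Ser235/236 immunostaining by imaging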
# In short: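 Tsc2-/-, p53-/- MEFs (empty-vector stable) grown in DMEM + 10% FBS were exposed to compounds for 24 hrs at 37 degree Celsius, fixed, and stained with Alexa-488 anti-phospho-rpS6 Ser235/236 plus Hoechst. Imaging gave the percentage of positive cells per well.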
# [3] = High Content Imaging Cell-Based qHTS for Inhibitors of the mTORC1 Signaling Pathway in MEF Cells (AID 2667);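 further: Tsc2-/- p53-/- MEFs stably re-expressing wild-type Tsc2 exposed 24 h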
# In short: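 Tsc2-/-, p53-/- MEFs stably re-expressing WT Tsc2, grown in DMEM + 10% FBS, were treated with compounds for 24 hrs at 37 degree Celsius, fixed, and stained with Alexa-488 phospho-rpS6 Ser235/236 antibody plus Hoechst; results given as % positive cells.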
# [4] = Cytometry Cell-Based qHTS for Inhibitors of the mTORC1 Signaling Pathway in MEF cells (AID 2668);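 further: Tsc2-/- p53-/- mouse embryonic fibroblasts stably re-expressing wild-type Tsc2; percent cells positive for phospho-rpS6 Ser235/236 relative to propidium iodide stain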
# In short: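 Phospho-rpS6 (Ser235/236) immunofluorescence over PI signal, scored as % positive cells using thresholds from 7.5 nM rapamycin and DMSO wells, after 24 h compound exposure of WT-Tsc2-rescued Tsc2-/-, p53-/- MEFs. PI cell count recorded for viability.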
# [5] = target: Ubiquitin carboxyl-terminal hydrolase 2 (Homo sapiens) (UniProt O75604); assay: qHTS Validation Assay for Inhibitors of Ubiquitin-specific Protease USP2a Using CHOP2 as the Reporter (AID 463106)
# In short: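 Readout was coupled fluorescence (Ex 485/Em 531 nm), read 60 min after adding 25 nM final Ub-CHOP2 and 25 nM reporter substrate. Beforehand, 10 nM final USP2 core had 30 min at RT with compound in pH 8.0 buffer. Curves were fitted after normalization to NEM and flagged for artifacts using time-zero reads.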
# [6] = target: Tumor susceptibility gene 101 protein (Homo sapiens) (UniProt Q99816); assay: qHTS Validation Assay for Iinhibitors of HIV-1 Budding by Blocking the Interaction of PTAP/TSG101 (AID 485342; calls by dose curve)
# In short: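 Fluorescence polarization of 50 nM FITC-PTAP peptide bound to 10 uM Tsg101 binding domain was read after 20 min room-temperature incubation with compounds, in 10 mM HEPES pH 7.5, 0.15 M NaCl, 0.01% Tween 20.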
# [7] = target: Beta-2 adrenergic receptor (Homo sapiens) (UniProt P07550); assay: qHTS validation assay of beta-arrestin-biased ligands of beta2-adrenergic receptor (AID 485366)
# In short: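 qHTS, Tango cells, 1500 cells/well, DMEM + 1% FBS. Cpd 18 hr at 37 degrees C. Luciferin/ATP/CoA detection mix, 15 min RT, luminescence read. %Activity from corrected signal; CRC fit, curve class.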
# [8] = target: ATP-dependent 6-phosphofructokinase (Trypanosoma brucei brucei) (UniProt O15648); assay: qHTS Validation Assay to Find Inhibitors of T. brucei phosphofructokinase (AID 485368)
# In short: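 Luminescent ADP detection measures PFK turnover of fructose-6-phosphate (0.5 mM) with ATP (0.1 mM) at pH 8.0. Reaction runs 45 min at room temperature with 1.25 nM enzyme; inhibitors tested as titrations up to 57 uM.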
# [9] = target: Thioredoxin reductase 1, cytoplasmic (Rattus norvegicus) (UniProt O89049); assay: qHTS Assay for Substrates of Mammalian Selenoprotein Thioredoxin Reductase 1 (TrxR1) (AID 488772);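 further: a drop in NADPH fluorescence below the no-compound background marks a TrxR1 substrate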
# In short: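 In this dual-purpose format, potential substrates are identified from the first fluorescence read after selenite addition, not from the 8-minute delta. Rat enzyme is preincubated with NADPH and then with compound at ~22 deg C.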
# [10] = target: Thioredoxin reductase 1, cytoplasmic (Rattus norvegicus) (UniProt O89049); assay: qHTS Assay for Inhibitors of Mammalian Selenoprotein Thioredoxin Reductase 1 (TrxR1) (AID 488773); details: Potency: inhibition;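 further: drop in NADPH fluorescence over an 8 min run after selenite addition; nearly all actives have a fitted effect of over 40% in size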
# In short: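 Inhibition is scored from the loss of NADPH fluorescence between first and last reads of an 8-min kinetic run. Selenite (400 uM) was the substrate, added after 15 min compound preincubation at room temperature.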
# [11] = target: M-phase phosphoprotein 8 (Homo sapiens) (UniProt Q99549); assay: qHTS Validation Assay for Inhibitors for MPP8 Chromodomain Interactions with Methylated Histone Tails (AID 488949);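 further: AlphaScreen signal from MPP8 chromodomain bound to biotinylated H3K9me3 peptide; top concentration of the series differs between compounds; nearly all actives have a fitted effect of over 55% in size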
# In short: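 AlphaScreen proximity signal from streptavidin donor and Ni-chelate acceptor beads (10 ug/mL each) reported binding of MPP8 to trimethyl-K9 H3(1-18) peptide, both at 50 nM. The complex formed 30 min before a 30 min compound exposure at room temperature, in PBS pH 7.4.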
# [12] = target: Methanococcus maripaludis chaperonin (MmCpn) (UniProt Q6LX38); assay: High-Throughput Screening for Modulators of Cytosolic Chaperonin Activity: MmCpn Primary Screen (AID 488978);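 further: 50 nM MmCpn enzyme hydrolysing 30 µM ATP at 37 °C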
# In short: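 ATPase activity of 50 nM MmCpn was assayed with 30 uM ATP, 10 minutes at 37C, after a 5 min compound preincubation at room temperature. ADP production was read as HTRF emission at 590 and 665 nm.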
# [13] = target: D(1A) dopamine receptor (Homo sapiens) (UniProt P21728); assay: HTS Assay for Allosteric Agonists of the Human D1 Dopamine Receptor: Primary Screen for Agonists (AID 488981)
# In short: (§1)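 Calcium flux in an inducible, force-coupled HEK293 Trex D1 line (overnight at 30 C): agonist mode is the 180 s kinetic read after compound; potentiator mode is the following 180 s read after dopamine at EC20.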
# [14] = target: D(1A) dopamine receptor (Homo sapiens) (UniProt P21728); assay: HTS Assay for Allosteric Agonists of the Human D1 Dopamine Receptor: Primary Screen for Potentiators (AID 488982)
# In short: as §1
# [15] = target: D(1A) dopamine receptor (Homo sapiens) (UniProt P21728); assay: HTS Assay for Allosteric Agonists of the Human D1 Dopamine Receptor: Primary Screen for Antagonists (AID 488983);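 further: calcium flux response to an EC80 dopamine challenge measured with no-wash dye; nearly all actives have a fitted effect of over 65% in size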
# In short: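 Calcium-flux read-out in inducible HEK293 T-REx cells expressing D1, dye-loaded 30–90 min at room temperature. Kinetic reads: 180 s after compound (agonist phase), then 180 s after an EC80 dopamine challenge.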
# [16] = Nrf2 qHTS screen for inhibitors: Validation (AID 493153; active means well fitted inhibition curve with a large enough effect in the main read-out, with a control signal flat, not every such curve was filed as active); details: viability change: measured here: cytotoxicity max response
# In short: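 Concentration-response on A549 ARE_Fluc reporter cells exposed 18-24 h at 37 C, 5% CO2. Cytotoxicity read first by CellTiter-Fluor fluorescence (Ex 405/Em 525), then Nrf2 inhibition by BugLite luminescence after 15 min.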
# [17] = qHTS for Inhibitors of Cell Surface uPA Generation: Validation Assay (AID 493164);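 further: RAW 264.7 macrophage cells exposed to compound for 18 h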
# In short: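 ATP-Lite luminescence read-out: ATP remains high when uPA activity-dependent LF translocation into the cytoplasm is blocked. RAW 264.7 cells, 18 h compound exposure at 37 C; 7-point titration, 2.45 nM to 38.3 uM final.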
# [18] = target: Phosphoglycerate kinase, glycosomal (Trypanosoma brucei brucei) (UniProt P07378); assay: qHTS Validation Assay to Find Inhibitors of Phosphoglycerate Kinase (AID 504547)
# In short: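 Luminescence end-point (Kinase-Glo Plus, 10 min) after a 60 min room-temperature coupled reaction. GAPDH at 100nM final supplies 1,3-BPG to PGK. Buffer: 100mM TEA pH 7.6, 5mM MgCl2, 0.01% Tween-20. Wells lacking PGK served as controls.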
# [19] = target: phosphoglycerate mutase (Leishmania major) (UniProt Q4Q090); assay: qHTS Validation Assay to Find Inhibitors of Phosphoglycerate Mutase (AID 504548)
# In short: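 Lm PGAM at 1.25 nM final with substrate in 100 mM TEA pH 7.6, 5 mM MgCl2, 0.01% Tween-20; 45 min at room temperature. Kinase-GloPlus added, 10 min, end-point luminescence read.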
# [20] = target: Ubiquitin carboxyl-terminal hydrolase 1 (Homo sapiens) (UniProt O94782); assay: Inhibitors of USP1/UAF1: Pilot qHTS (AID 504865);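 further: rhodamine fluorescence freed from ubiquitin-rhodamine substrate followed over time; top concentration of the series differs between compounds; nearly all actives have a fitted effect of over 35% in size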
# In short: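 Deubiquitinase activity followed as kinetic rhodamine fluorescence release from 150 nM Ub-Rho. 1 nM USP1/UAF1 with compound, after 15 min room-temperature preincubation, in HEPES pH 7.8 buffer containing TCEP, EDTA, BSA and Tween-20.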
# [21] = qHTS for Inhibitors of ATXN expression: Validation of Cytotoxic Assay (AID 588349)
# In short: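 Cytotoxicity counter-screen: ATP-based luminescent viability (CellTiter Glo) after 72 hr exposure of HEK293 cells to a compound titration at 37 degrees C.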
# [22] = qHTS for Inhibitors of ATXN expression: Validation (AID 588378); further: nearly all actives have a fitted effect of over 75% in size
# In short: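 Luciferase luminescence (Bright-Glo) from an ATXN2-FFLuc HEK293 line after 24 h compound exposure at 37 °C, preceded by a CellTiter-Fluor fluorescence viability read. Serial dilutions of a reference ATXN2 inhibitor and a luciferase inhibitor served as controls.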
# [23] = target: Glutaminase kidney isoform, mitochondrial (Homo sapiens) (UniProt O94925); assay: qHTS for Inhibitors of Glutaminase (GLS): LOPAC Validation (AID 624146);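 further: glutamate product detected by oxidase and peroxidase coupled Amplex red fluorescence gain; nearly all actives have a fitted effect of over 60% in size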
# In short: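 hKGA in 45 mM KH2PO4 pH 8.2, 0.02% Tween-20 with pin-transferred compounds; 1 mM L-glutamine (stock) plus glutamate oxidase/HRP/Amplex Red coupling added. Fluorescence read initially and after 30 min at RT.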
# [24] = qHTS of Trypanosoma Brucei Inhibitors: LOPAC Validation (AID 624147)
# In short: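 Glycolytic pyruvate kinase of T. brucei was incubated with substrate, test compound and 130 uM ADP for 45 minutes at room temperature. Luminescent Kinase-Glo Plus signal was measured after 10 minutes.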
# [25] = target: Glucagon-like peptide 1 receptor (Homo sapiens) (UniProt P43220); assay: qHTS of GLP-1 Receptor Agonists: LOPAC Validation (AID 624148);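 further: luminescence from a luciferase reporter switched on by cAMP; higher luminescence signal means agonism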
# In short: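 Agonism scored as increased luciferase luminescence driven by cAMP in HEK293 clones carrying GLP-1R. Cells settled 12 hours, received compound for 4-6 hr at 37 deg C, 5% CO2, and were read after 12 min detection reagent at RT.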
# [26] = qHTS of Nrf2 Activators: LOPAC Validation (AID 624149)
# In short: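 Luciferase signal from ARE activation, read with Steady-Glo after 30 min at room temperature. Compounds were pin-transferred onto AREc32_Fluc cells (1000/well, OPTI-MEM/5% FBS, seeded overnight) and left 24 hr at 37 deg C.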
# [27] = HTS Assay for Allosteric Antagonists of the Human D2 Dopamine Receptor: Hit Validation in HTRF (AID 624455);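 further: stable D1 dopamine receptor cell line scored for blocking the D1 response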
# In short: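 Inhibition of the D1-mediated response was measured by HTRF. Cells used were a line stably expressing the D1 dopamine receptor.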
# [28] = qHTS for compounds that reverse cellular toxicity of Amyloid beta (A-beta) peptide in yeast: LOPAC Validation Assay (AID 720559)
# In short: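 Rescue of A-beta toxicity was scored as yeast growth by 600 nm absorbance after 48 hr at 30 C with compound. Normalization used DMSO (negative) and equimolar ferric chloride plus clioquinol (positive).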
# [29] = qHTS for Activators of Parkin Expression: LOPAC Validation Assay (NLuc Reporter) (AID 720572)
# In short: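 Compound effects on Parkin promoter activity were measured as NanoLuc luminescence after 24 h at 37 C. The neuronal reporter line also carried FLuc, which was read first. LOPAC compounds were tested at 7 concentrations, with normalization to DMSO (0%) and positive control (100%).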
# Sequence of D(1A) dopamine receptor (Homo sapiens) (P21728 whole entry, looked up): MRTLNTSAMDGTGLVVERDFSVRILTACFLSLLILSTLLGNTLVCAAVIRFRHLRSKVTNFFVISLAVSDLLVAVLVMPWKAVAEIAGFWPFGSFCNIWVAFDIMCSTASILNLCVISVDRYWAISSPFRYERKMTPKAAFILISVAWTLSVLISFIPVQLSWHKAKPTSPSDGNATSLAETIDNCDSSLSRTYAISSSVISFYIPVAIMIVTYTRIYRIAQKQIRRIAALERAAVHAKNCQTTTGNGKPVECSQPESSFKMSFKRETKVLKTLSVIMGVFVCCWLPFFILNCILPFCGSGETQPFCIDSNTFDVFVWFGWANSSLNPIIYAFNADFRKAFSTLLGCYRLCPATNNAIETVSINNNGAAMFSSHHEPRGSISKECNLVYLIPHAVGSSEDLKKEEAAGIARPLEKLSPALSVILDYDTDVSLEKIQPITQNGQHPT
# Sequence of Thioredoxin reductase 1, cytoplasmic (Rattus norvegicus) (O89049 whole entry, looked up): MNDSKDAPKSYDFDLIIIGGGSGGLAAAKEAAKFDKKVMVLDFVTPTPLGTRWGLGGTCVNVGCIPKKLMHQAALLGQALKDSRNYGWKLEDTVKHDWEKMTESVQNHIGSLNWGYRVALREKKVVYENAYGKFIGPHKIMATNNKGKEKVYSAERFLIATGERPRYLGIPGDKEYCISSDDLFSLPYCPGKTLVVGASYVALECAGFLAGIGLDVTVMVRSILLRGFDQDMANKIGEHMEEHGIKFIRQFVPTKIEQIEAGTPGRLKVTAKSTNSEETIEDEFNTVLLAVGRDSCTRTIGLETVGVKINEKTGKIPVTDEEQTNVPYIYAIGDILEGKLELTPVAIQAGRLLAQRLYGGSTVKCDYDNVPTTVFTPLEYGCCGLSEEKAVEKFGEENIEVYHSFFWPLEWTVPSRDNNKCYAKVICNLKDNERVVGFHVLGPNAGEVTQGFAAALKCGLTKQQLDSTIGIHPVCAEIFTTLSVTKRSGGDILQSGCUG
# Sequence of Methanococcus maripaludis chaperonin (MmCpn) (Q6LX38 1-543): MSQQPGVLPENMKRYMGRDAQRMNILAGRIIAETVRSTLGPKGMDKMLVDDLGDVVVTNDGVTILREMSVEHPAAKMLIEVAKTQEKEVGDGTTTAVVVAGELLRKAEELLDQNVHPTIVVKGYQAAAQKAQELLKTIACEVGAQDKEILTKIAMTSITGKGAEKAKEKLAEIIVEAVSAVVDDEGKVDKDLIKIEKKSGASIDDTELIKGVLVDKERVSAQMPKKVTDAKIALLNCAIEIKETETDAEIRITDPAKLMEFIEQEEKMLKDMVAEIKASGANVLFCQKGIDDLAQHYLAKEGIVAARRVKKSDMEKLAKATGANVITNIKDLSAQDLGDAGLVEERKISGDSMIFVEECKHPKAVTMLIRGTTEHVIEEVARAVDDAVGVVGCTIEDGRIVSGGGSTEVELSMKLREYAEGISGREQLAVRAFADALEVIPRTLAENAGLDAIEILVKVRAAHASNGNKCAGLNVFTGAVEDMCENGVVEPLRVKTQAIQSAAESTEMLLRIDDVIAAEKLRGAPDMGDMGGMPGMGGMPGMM
# Sequence of M-phase phosphoprotein 8 (Homo sapiens) (Q99549 whole entry, looked up): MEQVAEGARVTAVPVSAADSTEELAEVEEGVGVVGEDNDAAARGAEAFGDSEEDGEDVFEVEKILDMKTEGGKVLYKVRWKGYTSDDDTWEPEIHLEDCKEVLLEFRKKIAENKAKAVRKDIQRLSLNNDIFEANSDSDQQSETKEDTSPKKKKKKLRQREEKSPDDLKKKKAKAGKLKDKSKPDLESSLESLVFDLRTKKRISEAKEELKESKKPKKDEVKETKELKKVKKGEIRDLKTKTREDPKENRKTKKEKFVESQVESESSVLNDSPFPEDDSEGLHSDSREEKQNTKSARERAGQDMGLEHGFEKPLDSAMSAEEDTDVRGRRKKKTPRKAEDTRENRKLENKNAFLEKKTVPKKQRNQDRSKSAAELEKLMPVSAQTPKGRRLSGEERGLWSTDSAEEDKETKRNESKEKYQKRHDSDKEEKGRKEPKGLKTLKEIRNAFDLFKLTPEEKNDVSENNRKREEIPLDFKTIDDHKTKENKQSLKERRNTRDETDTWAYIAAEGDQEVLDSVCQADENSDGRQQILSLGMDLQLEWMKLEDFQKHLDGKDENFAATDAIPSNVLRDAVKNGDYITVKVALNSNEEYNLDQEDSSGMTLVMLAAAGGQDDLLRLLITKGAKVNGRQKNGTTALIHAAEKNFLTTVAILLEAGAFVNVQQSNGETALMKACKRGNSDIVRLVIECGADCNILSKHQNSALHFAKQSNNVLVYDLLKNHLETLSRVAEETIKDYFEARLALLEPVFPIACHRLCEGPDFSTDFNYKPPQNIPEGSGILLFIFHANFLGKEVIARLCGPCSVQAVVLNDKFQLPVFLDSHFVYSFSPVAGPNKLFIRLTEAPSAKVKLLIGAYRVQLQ
# Sequence of Glutaminase kidney isoform, mitochondrial (Homo sapiens) (O94925 whole entry, looked up, canonical isoform): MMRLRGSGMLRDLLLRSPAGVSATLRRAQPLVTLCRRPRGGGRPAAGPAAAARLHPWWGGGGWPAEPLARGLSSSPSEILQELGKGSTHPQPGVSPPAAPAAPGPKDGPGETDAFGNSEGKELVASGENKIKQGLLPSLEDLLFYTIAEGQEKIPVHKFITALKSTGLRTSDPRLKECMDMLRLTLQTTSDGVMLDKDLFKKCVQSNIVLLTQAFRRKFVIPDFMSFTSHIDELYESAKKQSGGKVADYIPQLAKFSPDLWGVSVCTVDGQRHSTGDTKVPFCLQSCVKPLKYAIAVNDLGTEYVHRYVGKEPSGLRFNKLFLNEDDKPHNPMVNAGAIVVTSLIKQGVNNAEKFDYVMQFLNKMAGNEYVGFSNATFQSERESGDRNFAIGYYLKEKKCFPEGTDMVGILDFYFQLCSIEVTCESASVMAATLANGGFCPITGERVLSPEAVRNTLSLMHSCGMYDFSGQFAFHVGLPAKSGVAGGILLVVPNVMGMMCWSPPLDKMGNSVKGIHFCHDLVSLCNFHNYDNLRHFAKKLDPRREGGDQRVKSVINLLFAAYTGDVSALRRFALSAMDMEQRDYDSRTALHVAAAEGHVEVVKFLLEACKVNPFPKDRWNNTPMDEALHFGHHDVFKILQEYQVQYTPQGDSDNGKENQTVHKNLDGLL
# Sequence of Ubiquitin carboxyl-terminal hydrolase 2 (Homo sapiens) (O75604 whole entry, looked up): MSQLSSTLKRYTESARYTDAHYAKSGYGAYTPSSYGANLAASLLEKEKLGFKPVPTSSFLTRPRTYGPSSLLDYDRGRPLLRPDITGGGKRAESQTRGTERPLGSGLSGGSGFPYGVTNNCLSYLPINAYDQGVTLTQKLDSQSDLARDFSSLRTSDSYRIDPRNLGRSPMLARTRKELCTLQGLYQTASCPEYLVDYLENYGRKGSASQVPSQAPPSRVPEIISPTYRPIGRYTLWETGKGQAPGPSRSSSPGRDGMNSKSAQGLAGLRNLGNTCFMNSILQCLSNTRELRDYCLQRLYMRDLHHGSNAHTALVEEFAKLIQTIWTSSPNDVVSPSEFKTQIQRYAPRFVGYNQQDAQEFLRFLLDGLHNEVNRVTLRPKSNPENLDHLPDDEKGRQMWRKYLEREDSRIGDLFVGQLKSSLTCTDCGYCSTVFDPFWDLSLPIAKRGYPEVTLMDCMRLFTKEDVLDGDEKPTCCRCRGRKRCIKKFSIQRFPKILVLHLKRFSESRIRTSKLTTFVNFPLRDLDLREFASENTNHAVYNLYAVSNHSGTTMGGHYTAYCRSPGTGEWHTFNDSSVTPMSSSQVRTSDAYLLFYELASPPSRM
# Sequence of Beta-2 adrenergic receptor (Homo sapiens) (P07550 whole entry, looked up): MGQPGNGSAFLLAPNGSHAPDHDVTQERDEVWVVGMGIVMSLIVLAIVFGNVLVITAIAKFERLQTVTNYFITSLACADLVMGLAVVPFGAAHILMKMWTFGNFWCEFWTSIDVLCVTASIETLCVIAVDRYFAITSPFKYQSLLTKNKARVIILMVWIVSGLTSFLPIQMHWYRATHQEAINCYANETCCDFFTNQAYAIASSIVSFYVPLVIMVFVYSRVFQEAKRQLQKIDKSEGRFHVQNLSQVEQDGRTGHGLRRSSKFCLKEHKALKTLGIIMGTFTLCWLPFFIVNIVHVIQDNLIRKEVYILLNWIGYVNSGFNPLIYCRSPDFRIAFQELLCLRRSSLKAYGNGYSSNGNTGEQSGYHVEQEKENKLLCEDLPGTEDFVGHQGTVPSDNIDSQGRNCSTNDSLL
# Sequence of Ubiquitin carboxyl-terminal hydrolase 1 (Homo sapiens) (O94782 whole entry, looked up): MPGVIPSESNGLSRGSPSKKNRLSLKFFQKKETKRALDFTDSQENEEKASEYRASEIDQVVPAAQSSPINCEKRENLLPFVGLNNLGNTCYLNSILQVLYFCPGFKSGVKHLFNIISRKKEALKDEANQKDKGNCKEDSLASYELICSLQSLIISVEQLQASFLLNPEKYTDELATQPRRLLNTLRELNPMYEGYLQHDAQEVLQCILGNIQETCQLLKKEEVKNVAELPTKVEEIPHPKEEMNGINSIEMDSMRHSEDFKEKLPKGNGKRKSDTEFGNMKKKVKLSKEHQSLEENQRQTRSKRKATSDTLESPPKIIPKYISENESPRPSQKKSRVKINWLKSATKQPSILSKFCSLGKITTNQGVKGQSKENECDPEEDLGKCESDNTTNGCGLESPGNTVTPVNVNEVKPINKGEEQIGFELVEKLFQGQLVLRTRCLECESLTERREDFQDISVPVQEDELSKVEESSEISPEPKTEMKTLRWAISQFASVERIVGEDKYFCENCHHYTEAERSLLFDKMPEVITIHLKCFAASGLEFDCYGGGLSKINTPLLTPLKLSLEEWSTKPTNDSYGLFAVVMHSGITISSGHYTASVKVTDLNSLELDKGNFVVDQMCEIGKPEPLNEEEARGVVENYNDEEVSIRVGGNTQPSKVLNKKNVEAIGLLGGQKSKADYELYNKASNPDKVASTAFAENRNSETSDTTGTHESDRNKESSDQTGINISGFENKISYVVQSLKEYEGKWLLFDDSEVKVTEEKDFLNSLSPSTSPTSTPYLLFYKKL
structure (smiles),measurement,setting,value
C[C@H](Cc1ccccc1)Nc1ncnc2c1ncn2[C@@H]1O[C@H](CO)[C@@H](O)[C@H]1O,outcome,[1],inactive
same,outcome,[2],inactive
same,Potency,[3],inactive
same,Potency,[4],inactive
same,Potency,[5],inactive
same,outcome,[6],inactive
same,outcome,[7],inactive
same,Potency,[8],inactive
same,outcome,[9],inactive
same,Potency,[10],inactive
same,Potency,[11],inactive
same,outcome,[12],inactive
same,outcome,[13],inactive
same,outcome,[14],inactive
same,outcome,[15],inactive
same,outcome,[16],inactive
same,viability change,[16],6.66%
same,outcome,[17],inactive
same,Potency,[18],inactive
same,outcome,[19],inactive
same,Potency,[20],inactive
same,Potency,[21],inactive
same,Potency,[22],inactive
same,Potency,[23],inactive
same,outcome,[24],inactive
same,outcome,[25],inactive
same,outcome,[26],inactive
same,outcome,[27],inactive
same,outcome,[28],inactive
same,outcome,[29],inactive
